# Most compounds without a hit are left out; they make up all but 9% or so of the library.
# ALOX12 inh: inhibitors of human 12S-lipoxygenase ALOX12; purified 12hLO, xylenol orange hydroperoxide absorbance; 580,000 compounds, 1.1% hits; P18054; AID 1671190; Potency, µM (doses to about 108 µM), for inactives: at the highest dose activity change, negative = inhibition, actives largely listed as inhibitors; further: on the % scale 0 is the no-effect control and ±100 the full control effect
#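 Purified human 12hLO at 150 nM in 25 mM Hepes, 0.01% Triton X-100, pH 7.0, preincubated 15 min at room temperature with compound. Reaction started with 40 uM arachidonic acid, 30 min at room temperature. Hydroperoxide measured by Fe-xylenol orange, 573/405 nm absorbance ratio.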
# BAZ2B inh: inhibitors of human BAZ2B bromodomain; AID 504333; 360,000 compounds, 4.4% hits; Q9UIF8; AlphaScreen BAZ2B-H3K14Ac peptide displacement; Potency, µM (highest dose often 114 µM), without a hit: at the top dose activity change, negative = inhibition, hits mostly inhibitors; further: on the % scale 0 is the no-effect control and ±100 the full control effect; nearly all actives have a fitted effect of over 60% in size
#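 Inhibition is scored as reduced AlphaScreen emission. The BAZ2B/b-H3(5-23)K14Ac complex (50 nM each) in PBS pH 7.4, 0.01% Tween-20 meets compound (up to 110 uM) for 30 min at RT before bead addition.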
# G9a inh: inhibitors of human histone lysine methyltransferase G9a | Q96KQ7 | G9a H3K9 monomethylation, AlphaScreen, 2 h | Potency, µM (doses to about 102 µM), for the others: top-dose activity, negative = inhibition, usual class: inhibitors | 350,000 compounds, 8.8% hits; further: on the % scale 0 is the no-effect control and ±100 the full control effect; nearly all actives have a fitted effect of over 75% in size
# Target sequence (Q96KQ7 913-1193 limits assumed): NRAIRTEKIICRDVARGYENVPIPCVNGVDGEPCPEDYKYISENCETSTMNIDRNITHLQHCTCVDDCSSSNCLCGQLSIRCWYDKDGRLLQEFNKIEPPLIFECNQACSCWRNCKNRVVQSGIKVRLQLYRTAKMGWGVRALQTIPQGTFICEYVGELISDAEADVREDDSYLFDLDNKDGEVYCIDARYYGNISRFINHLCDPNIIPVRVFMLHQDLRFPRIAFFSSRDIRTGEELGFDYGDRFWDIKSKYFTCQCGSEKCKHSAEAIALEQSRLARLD
#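 Step 1: enzyme (final 20 nM) with compound, 15 min RT. Step 2: substrate peptide 500 nM and SAM 20 uM, 2 h RT. Step 3: anti-H3K9me1 antibody and AlphaScreen beads, 10 min, then plate read.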
# PLK1 PBD inh: inhibitors of human PLK1 polo-box domain binding | P53350 | Plk1 PBD binding of FITC phosphopeptide, fluorescence polarization | Potency, µM, without a hit: max response, negative = inhibition, most hits filed as inhibitors | 360,000 compounds, 2.8% hits | AID 720504; further: series mostly up to about 57 µM; on the % scale 0 is the no-effect control and ±100 the full control effect; nearly all actives have a fitted effect of over 65% in size
# HP1b chromo inh: inhibitors of HP1-beta chromodomain binding to methylated histone tails; AlphaScreen HP1-beta / biotin-H3K9me3 peptide binding; P83916; 390,000 compounds, 0.56% hits; Potency, µM (doses to about 114 µM), inactives show at the top dose activity change, negative = inhibition, hits mostly inhibitors; further: nearly all actives have a fitted effect of over 70% in size
# Target sequence (P83916 whole entry, looked up): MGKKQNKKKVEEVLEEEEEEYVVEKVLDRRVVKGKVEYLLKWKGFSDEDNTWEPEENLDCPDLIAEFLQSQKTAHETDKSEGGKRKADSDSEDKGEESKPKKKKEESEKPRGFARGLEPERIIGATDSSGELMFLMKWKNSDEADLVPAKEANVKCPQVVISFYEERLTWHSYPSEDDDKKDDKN
#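 HP1-beta protein (50 nM final) preincubated 30 min at room temperature with biotinylated H3(1-18)K9me3 peptide (50 nM) in PBS pH 7.4, 0.01% Tween-20, then compound added for 30 min. AlphaScreen streptavidin donor/nickel chelate acceptor beads (10 ug/mL final), 30 min dark, luminescence read.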
# JMJD2A Tudor inh: blocks the human JMJD2A Tudor domain; 390,000 compounds, 4.4% hits; AlphaScreen JMJD2A-Tudor / H3K4me3 peptide binding; Potency, µM (top dose mostly 114 µM), for the others: at the top dose activity change, negative = inhibition, usual class: inhibitors; further: on the % scale 0 is the no-effect control and ±100 the full control effect; nearly all actives have a fitted effect of over 50% in size
# * marks the source's active call; other numbers are inactive results; u = inconclusive; x = no result shown; ! = a repeat was not active; [ ] = dose if it differs, or a comment. The call rests on the fitted dose curve; in most records, active means well fitted curve in the direction sought with a large enough effect; inconclusive means small, poorly fitted or top-dose-only effect, or another doubt; inactive means no such curve, though single readings can be large; an effect the other way counts as inactive or inconclusive. Potency means the concentration at half of the fitted maximal effect.
SMILES,ALOX12 inh,BAZ2B inh,G9a inh,PLK1 PBD inh,HP1b chromo inh,JMJD2A Tudor inh
COC(=O)C1=C(c2ccc(C(C)=O)cc2)C[C@@H]2CC[C@H]1N2C(=O)NC1CC1,13.4%,0.7%,-4.9%[2.33 µM],1.3%,57.5%,-3.4%
CCC(=O)O[C@@H]1[C@@H](OC(C)=O)[C@@]2(O)C(C[C@H](O)C2(C)C)[C@](C)(O)[C@H]2CC[C@@H]3[C@@H](O)[C@]12C[C@@]3(C)O (stereo partly specified),3.3%,5.4%,15.3%,0.0%,41.8%,2.8%
Cc1ccsc1C(=O)C1CCCN(Cc2cccc(F)c2)C1 (stereo unspecified),32.9%,x,x,x,x,x
CN1C(=O)C(=Cc2ccc(N3CCOCC3)c([N+](=O)[O-])c2)C(=O)N(C)C1=O,x,-34.6%,35.5µM*,x,x,x
Oc1ccc(/C=N/NP(=S)(c2ccccc2)c2ccccc2)cc1O,31.6µM*,u,u,-2.8%,u,u
Nc1nnc(P(c2ccccc2)c2ccccc2)s1,u,-17.2%,-2.9%,-10.3%,18.2%,-35.5%
COc1ccc(C(=O)N2[C@H]3CC[C@@H]2c2cnc(-c4ccc(F)cc4)nc2C3)c(OC)c1,-5.2%,x,x,x,x,x
Cc1[nH]c(=S)c(C#N)c2c1CCCC2,u,u,1.78µM*,26.7µM*,39.3%,20µM*
O=c1nc(/C=C/c2ccc(Cl)cc2Cl)cc(C(F)(F)F)[nH]1,19.8%,-36.6%,-2.1%,26.7µM*,41.8%,-31.9%
CC(=O)c1c(C)n(Cc2ccccc2)c2ccc(O)cc12,39.6%,-34.0%,5.9%,-4.6%,34.5%,-9.8%
COc1ccccc1CCNCc1cccc(C(F)(F)F)c1,u,7.8%,70.8µM*,1.7%,11.8%,-31.2%
Oc1ccccc1O,u,6.2%,1.78µM*,-15.4%,u,39.8µM*
Oc1ccc2c3c1O[C@H]1[C@@H](O)CC[C@@]4(O)[C@@H](C2)N(CC2CCC2)CC[C@]314,-1.1%,-5.2%,-7.1%[59 µM],-2.6%,32.1%,-17.2%
Cc1c(C=C2C(=O)N(C)C(=O)N(C)C2=O)c(=O)n(-c2ccccc2)n1C,-12.7%,4.6%,-4.7%[59 µM],u,39.1%,-2.2%
CN(C)c1ccc(Cc2ccc(N(C)C)cc2)cc1,-29.3%,x,x,4.9%,20µM*,25.1µM*
Cc1ccc2[nH]c3c(c2c1)CN(C(=O)CN1C[C@H]2C[C@@H](C1)c1cccc(=O)n1C2)CC3,-12.4%,-27.3%,50.1µM*,-8.0%,57.9%,-25.2%
Clc1ccc(Cl)c(-c2ccc(CNC3CN4CCC3CC4)o2)c1 (stereo unspecified),8.91µM*,x,x,x,x,x
COc1cc2c(cc1OC)C1C(=O)c3ccc4c(c3OC1CO2)CC(C(C)C)O4 (stereo unspecified),-35.3%,x,x,4.5%,-27.6%[57 µM],44.7µM*
CC(C)[C@@]1(NC(=O)[C@@H]2C=C3c4cccc5[nH]cc(c45)C[C@H]3N(C)C2)O[C@@]2(O)[C@@H]3CCCN3C(=O)[C@H](Cc3ccccc3)N2C1=O,x,-34.8%,8.91µM*,x,x,x
Cc1c(C)c2ccc(OCC(=O)N3CCN(Cc4ccccc4)CC3)cc2oc1=O,48.2%,x,x,3.2%,28.4%,-10.7%
O=c1[nH]c(=S)n(CCC2=CCCCC2)c(O)c1/C=N/Nc1ccccc1,35.5µM*,-30.6%,u,-19.9%,-1.6%,u
CCOc1ccc2nc(N=Nc3c(O)[nH]c(=O)[nH]c3=O)sc2c1,-28.3%,44.7µM*,x,-25.1%,-6.4%,-11.0%[11.4 µM]
C/C(=C/CCC(C)[C@H]1CC[C@@]2(C)C3=C(CC[C@]12C)[C@@]1(C)CCC(=O)C(C)(C)[C@@H]1CC3)C(=O)O (stereo partly specified),-0.5%,u,u,13.4µM*,10.1%,63.1µM*
CC(O)C1C=CC=CC(=O)OC2CC3OC4C5OC5(C)CCC4(COC(=O)C4OC4(C)C(O)CO1)C2(C)C31CO1 (stereo unspecified),31.6µM*,x,x,-0.5%,41.3%,-1.4%
COc1cccc(NC(=O)c2ccc[n+](C)c2)c1,u,-25.2%,39.8µM*,-2.7%,38.8%,u
SMILES,ALOX12 inh,BAZ2B inh,G9a inh,PLK1 PBD inh,HP1b chromo inh,JMJD2A Tudor inh
COC(=O)C(O)(c1c(C)[nH]n(-c2ccccc2)c1=O)C(F)(F)F (stereo unspecified),u,u,31.6µM*,23.8µM*,45.5%,-29.9%[57.1 µM]
O=C(O)c1ccccc1SCC(=O)N1c2ccccc2Sc2ccccc21,-24.7%,11.5%,41.2%[59 µM],-14.8%,-5.3%,-22.4%
COc1ccccc1CNCc1cc(OC)c(OC)cc1OC,u,50.1µM*,3.16µM*,-3.0%,u,2.51µM*
Cc1ccccc1-c1ccc2c(c1)CNCc1cnnn1-2,u,x,x,-15.2%,x,x
FC(F)(F)c1ccc2c(c1)nnn2C1CCN(Cc2nnnn2Cc2ccccc2)CC1,5.6%,6.4%,18.7%[59 µM],0.8%,43.7%,-2.9%
O=C1NCc2ccccc2CC12CCN(Cc1ccncc1Cl)C2 (stereo unspecified),0.8%[6.33 µM],x,x,x,x,x
Oc1ccc(/C=N/NP(=S)(c2ccccc2)c2ccccc2)c(O)c1O,u,u,u,10.6µM*,-10.8%,u
CCn1cc(CN2CCN(C(=O)Cc3ccsc3)CC2)ccc1=O,60.8%,x,x,x,x,x
NCCc1ccccc1,-3.9%,x,24.4%[59 µM],-0.7%,36.7%,-0.7%
COc1ccc(CNCCc2c[nH]c3ccccc23)cc1,0.631µM*,x,x,x,x,x
Cc1ccc(N2C(=O)/C(=C/c3ccc(CN(CCC#N)S(C)(=O)=O)o3)C(=O)NC2=S)cc1,x,50.1µM*,7.94µM*,5.97µM*,50.1µM*,17.8µM*
CCCOP(=O)(OCCC)c1nc(-c2ccccc2)oc1NCc1ccccc1,-27.5%,5.5%,28.2%[59 µM],-5.8%,60.3%,-5.4%
O=C(O)c1ccc(-n2c(O)c(/C=C3\C=Nc4ccccc43)c(=O)[nH]c2=O)cc1,u,-16.1%,44.7µM*,9.47µM*,5.1%,-11.6%
COc1ccc(Oc2c(C)oc3cc(OCC(=O)N4CCN(CCO)CC4)ccc3c2=O)cc1,-24.5%,x,x,x,x,x
Cc1ccccc1-n1c(O)c(C(c2ccncc2)c2c(O)n(-c3ccccc3C)c(=O)[nH]c2=O)c(=O)[nH]c1=O,0.6%,u,25.1µM*,u,21.8%,-11.2%
Cc1c(N=Cc2c(O)n(Cc3ccc(F)cc3)c(=O)[nH]c2=O)c(=O)n(-c2ccccc2)n1C,-4.9%,-7.6%,-12.4%,3.3%,25.1%,-11.6%
Cc1o[nH]c(=O)c1CC(N)C(=O)O (stereo unspecified),x,x,21.2µM*!,x,x,x

# Screening data (PubChem BioAssay)
